Drawing on PubChem BioAssay (NCI), this text covers growth for 40 compounds.

Molecules are shown by their SMILES. This is part of a sample that, as a whole, favours compounds with a hit. Of some 83,000 tested, about 20% had one in any assay.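 Assay: single dose, 48 h. Readout: percent growth (0 = no net growth; negative = cell death). Active: <10.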 A number with no mark means an inactive call. The source made the active and inactive calls.

For this experiment, the system named is HL-60(TB) leukemia. In words: NCI-60 one-dose screen, 48 h (100 = growth as untreated, 0 = no growth, -100 = all killed). Particulars: 10 µM unless noted.
Regarding `COc1cc(C(=O)/C=C/c2sc(Cl)nc2Cl)cc(OC)c1OC`, the growth was 23.4%.

In the case of `CC1=Nc2cnc(Nc3ccc(N4CCCCC4)cc3)nc2Nc2ccccc21`, the growth was 28.1%.

On to `CN1CCN(c2nc(-c3ccncc3)nc3sc4c(c23)CCCCCC4)CC1`, for which the growth was 88.3%.

As for `Cn1nc(-c2ccccc2)c2c(-c3ccccc3)onc2c1=O`, the growth was 1.23% (active).

As for `Cc1ccccc1N1C(c2ccccc2)=NNC12C=CC(=O)C=C2Cl` (stereo not given), the growth is 82.4%.

For the compound `COc1ccc(-c2oc(=O)ccc2-c2cc(OC)c(OC)c(OC)c2)cc1F`, the growth was 44.6%.

Regarding `COc1cc(OC)c(/C=C/S(=O)(=O)Cc2cnc(OC)c(N)c2)c(OC)c1`, the growth is -39.5% (active).

In the case of `Cc1ccc2[nH]c(=O)c3c(c2c1)OC(N)=C(C#N)C31c2cc(Br)ccc2-c2ccc(Br)cc21`, the growth is 85.7%.

`O=C1C(=O)c2cccnc2-c2ncccc21`: the growth is -21% (active).

Take `O=C1NC(=O)c2c(CCCSc3nc4ccccc4c(=O)n3CCc3ccccc3)cccc21`: the growth is 111%.

As to `COc1cc(-c2nc3nc4sc(C)c(C)c4c(=O)n3[nH]2)cc(OC)c1OC`, the growth is 80.7%.

Turning to `Cn1c2c(c3ccc(-c4ccn[nH]4)cc3c1=O)C(=O)c1ccccc1-2`, the growth is -17.7% (active).

As to `COC(=O)c1ccc(C)cc1`, the growth is 106%.

Take `COc1cccc(NC(=O)c2sc3nc4c(cc3c2N)CN(Cc2ccccc2)CC4)c1`: the growth is 50.1%.

Take `N#CCCCCCCCCCCC#N`: the growth was 98.7%.

Consider `Nc1c(C(=O)Nc2c(Cl)cccc2Cl)sc2nc3c(cc12)CCCC3`, for which the growth was 35%.

For `O=c1ccccc(-c2ccc(-c3ccco3)cc2)c1O`, the growth is -30.3% (active).

On to `CC(=O)Nc1nc(C)c(C(=O)N/N=C/c2cccn2C)s1`, for which the growth was 112%.

As for `CSC1SCC2C(=O)N(C)C(C(C)C)C(=O)OCC(NC(=O)c3cnc4ccccc4n3)C(=O)NC(C)C(=O)N(C)C1C(=O)N(C)C(C(C)C)C(=O)OCC(NC(=O)c1cnc3ccccc3n1)C(=O)NC(C)C(=O)N2C` (stereo not given), the growth was -51.1% (active).

For the compound `CC(C)=CCNc1ncnc2c1ncn2C1OC(CO)C(O)C1O` (stereo not given), the growth was -40.7% [1 mM] (active).

For `COc1ccc(C(=O)c2cc(F)c(F)c(OC)c2F)cc1OC(=O)CCl`, the growth was 11.7%.

For the compound `CC1=C[C@@H]2c3c(c(O)c(O)c4oc5cc(O)cc(O)c5c(=O)c34)[C@@H](c3cc(O)c(O)c4oc5cc(O)cc(O)c5c(=O)c34)[C@@H]2C(C)(C)C1`, the growth is -3.85% (active).

Regarding `CCOC(=O)c1ccc2c(c1)c1c(C)c3cnccc3c(C)c1n2C`, the growth is -18.8% (active).

Turning to `COc1ccc(/C=C/C(=O)/C=C/c2cc3ccc(Cl)cc3[nH]c2=O)cc1`, the growth is 71%.

On to `COC(=O)c1c(C)[nH]c(/C=C2\N=C(c3ccc[nH]3)C=C2OC)c1C`, for which the growth is 4.25% (active).

For `CC1=CSC2=NCCN12`, the growth is 97.1%.

Turning to `COC(=O)CCCCCn1c2ccccc2c2c3c(c4c5ccccc5[nH]c4c21)C(=O)N(O)C3=O`, the growth was 19.1%.

Take `CCOc1nc(-c2ccccc2)cc2c(O)c(C(=O)N/N=C/c3ccc(N(C)C)cc3)[nH]c(=O)c12`: the growth is 111%.

As to `O=C1C(=O)c2ccccc2C(O)=C1CCCc1ccc(C2CCCCC2)cc1`, the growth is 30.6%.

Turning to `CCOC(=O)c1c(C)[nH]c2ccc(O)cc12`, the growth is 95.7%.

For `COc1ccc(Cl)cc1NC(=O)c1cc2c(n1C)-c1nc(NC(=O)C(C)C)sc1CC2`, the growth is 74.7%.

For `Cc1ccc(N/N=C(/C(=O)c2ccc(Cl)cc2)c2nc(C)cc(=O)[nH]2)cc1`, the growth is 109%.

Take `C=CC(=O)Nc1cccc(-c2nc(SC)nc(NCc3ccccc3)c2C#N)c1`: the growth was 50%.

`CN(C)CCC(=O)c1c[nH]c2ccccc12`: the growth is 96.5%.

As to `CCOC(=O)c1cc2c(n1Cc1cc(OC)cc(OC)c1)-c1oncc1CCC2`, the growth was 5.41% (active).

For the compound `O=C1c2ccccc2C(=O)c2c1ccc(C(Br)Br)c2[N+](=O)[O-]`, the growth is -37.9% (active).

`COc1ccc(-c2cc(-c3cn(-c4cccc(Cl)c4)nc3-c3ccc(OC)cc3)on2)cc1`: the growth was 93.6%.

Consider `NC(=O)C1(N2CCCCC2)CCN(CCCC(=O)c2ccc(F)cc2)CC1`, for which the growth was 9.84% (active).

Regarding `COc1ccc(C2=NN(C(=O)c3cc(OC)c(OC)c(OC)c3)C(c3ccc(C#N)cc3)C2)cc1OC` (stereo not given), the growth is 4.24% (active).

For the compound `Cc1c(C2=CCCCC2)c2ccccn2c1C(=O)c1cccc(S(=O)(=O)N2CCOCC2)c1`, the growth is 132%.
